Reference: PubChem BioAssay (NCI)
This is part of a sample that, as a whole, favours compounds with a hit. Of some 83,000 tested, about 20% had one in any assay.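 In brief: 96-well plates, 48 h treatment, single concentration, percent growth endpoint.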 A number with no mark means an inactive call. Calls of active or inactive are those of the source. The calls were made as follows: active = growth percent below 10; inactive = the rest.

Experiments:
Experiment in all cases: NCI-60 one-dose screen, 48 h (100 = growth as untreated, 0 = no growth, -100 = all killed)
Conditions in all cases: 10 µM unless noted
DU-145 prostate = test system: DU-145 prostate
K-562 leukemia = test system: K-562 leukemia
MALME-3M melanoma = test system: MALME-3M melanoma
MDA-MB-231 breast = test system: MDA-MB-231 breast
RXF 393 renal = test system: RXF 393 renal
SF-268 CNS = test system: SF-268 CNS
SF-295 CNS = test system: SF-295 CNS
SF-539 CNS = test system: SF-539 CNS
UACC-257 melanoma = test system: UACC-257 melanoma
M14 melanoma = test system: M14 melanoma

| SMILES | growth (DU-145 prostate) | growth (K-562 leukemia) | growth (MALME-3M melanoma) | growth (MDA-MB-231 breast) | growth (RXF 393 renal) | growth (SF-268 CNS) | growth (SF-295 CNS) | growth (SF-539 CNS) | growth (UACC-257 melanoma) | growth (M14 melanoma) |
| --- | --- | --- | --- | --- | --- | --- | --- | --- | --- | --- |
| COc1ccc(CNc2c3ccccc3nc3ccccc23)cc1 | 48% | 6.97% (active) | 40% | 47.4% | 27.6% | 63.4% | 39.1% | 27.5% | 52.3% | 37.1% |
| O=C1/C(=C\c2ccc3nccnc3c2)SC(=S)N1CCc1ccc(O)cc1 | 59.6% | 96.9% | 75.7% | 88.7% | 93% | 90.8% | 105% | 82.2% | 81.9% | 85.5% |
| CC1=C([Se]CC(OC(=O)CC[Se]c2ccccc2)C(=O)NC(C)(C)C)C(=O)c2ccccc2C1=O (stereo not given) | -94.8% (active) | -11.3% (active) | -57.2% (active) | -41.7% (active) | -87.5% (active) | -88.9% (active) | -36.2% (active) | -99% (active) | -87.3% (active) | -77.8% (active) |
| O=C(Nc1ccc(Oc2cccc(F)c2)c(Cl)c1)c1cccnc1 | 21.8% | 16.2% | 47.2% | 60.2% | 13.5% | 53.7% | 40.1% | 4.06% (active) | 56.1% | 15.9% |
| COc1ccc(C2=C(Nc3ccc(C(=O)Nc4ccccc4)cc3)C(=O)N(C)C2=O)cc1 | 98% | 81.5% | 93.7% | 83.2% | 105% | 97.1% | 98.9% | 97.6% | 87.6% | 99.9% |
| CC(O)(c1ccccc1)C(c1ccccc1)C1CCCCN1 (stereo not given) | 103% | 95.6% | 97.5% | 93.9% | 106% | 99.6% | 99.8% | 96.5% | 96.2% | 92.3% |
| Cc1ccc(C)n1-c1ccccc1-n1c(C)ccc1C | 111% | 101% | 120% | 90.8% | 109% | 98.6% | 92.9% | 104% | 103% | 112% |
| Cc1cn(-c2cc(NC(=O)c3cccc(C#Cc4cccc5[nH]nc(N)c45)c3)cc(C(F)(F)F)c2)cn1 | 57.6% | 3.17% (active) | 12.4% | 16.9% | -6.88% (active) | 53.2% | 27.5% | 6.24% (active) | 41.4% | 7.33% (active) |
| CCC(=O)Oc1ccc(-c2ccccc2)cc1Br | 107% | 107% | 109% | 103% | 106% | 103% | 104% | 106% | 106% | 102% |
| CCCOC(=O)Nc1nc2ccc(SCC(C)C)cc2s1 | 57.8% | 20.8% | 38.7% | 62.7% | 28.2% | 52.7% | 32.4% | 26.9% | 58.7% | 34% |
| COC(=O)Nc1nc2ccc(S(=O)c3ccccc3)cc2[nH]1 (stereo not given) | 96.3% | 29.9% | 83.7% | 68.4% | 107% | 84.8% | 58.4% | 73.6% | 73.9% | 44.5% |
| CC/C(=C(/c1ccc(Cl)cc1)c1ccc(OCCN2CCCCC2)cc1)c1ccc(OC)cc1 | 82.8% | 2.95% (active) | 75.4% | 73.3% | 47.9% | 86.5% | 55.1% | 65.5% | 54.2% | 28.2% |
| N#Cc1c(-c2ccccc2)[nH]c2ncc(-c3ccccc3)n2c1=O | 99.7% | 98.7% | 91.5% | 76.3% | 102% | 91.7% | 78.2% | 89.9% | 94% | 91.3% |
| Cn1c(=O)cc2c3c(c(NCCCO)ccc31)C(=O)c1ccccc1-2 | 45.4% | 38.1% | 27.3% | 58.1% | 42.6% | 42.3% | 42.8% | 50% | 64.2% | 55.3% |
